About 210 (0.4%) of roughly 52,000 sequences were called active.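 The calls were made as follows: active = gene whose silencing raises cell survival under the drug, median off-target-corrected z-score across its silencing RNAs 2 or more; inactive = the rest.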 The sample as a whole holds a higher share of actives than the screen did.

The assay is described as follows: Resistance to Poly (ADP-Ribose) Polymerase inhibitor: Gene Identification via Genome-wide siRNA Screen. Particulars: mouse BRCA2 R2336H ES cells, olaparib, CellTiter-Glo viability; active compounds read high. Put shortly: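 Mouse BRCA2 R2336H ES cells were reverse-transfected with siRNA (20 nM final), treated at 48 h with 500 nM olaparib, and read by CellTiter-Glo after 72 h. Scores: MAD-based z per siRNA, median per gene, seed off-target correction.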
With GGCAAGAAUCAAGGAGAGATT against Nek1, the z-score is 1.44 (inactive). Regarding GCCCUAGAUCAGGAGAUCATT against Rps17, the z-score is -2.58 (inactive). Then GGUGUGCAUCAAGCGACUGTT against Cacng6, with 1.29 (inactive); and “GGUGUUCCUGUCUUUCAUGTT against Chordc1”, with -1.35 (inactive). Then GCGAUUCAAACUUAUUCGATT against Pcdhb15, with 0.749 (inactive); and GCCUGCUCUUGAAGGAUAATT against Ptpn9, with 1.13 (active). Then CCUUGAUGACGAAAACAUATT against Plekha2, with 0.756 (inactive); and GGUGGAAUGAAAUAUGAAGTT against Ptp4a1, with 0.0271 (inactive). With GGGCAUACAUAUAACCUAUTT against Plekhc1, the z-score was 0.785 (inactive). Then GCCAUUAAUAAUCAGUACUTT against Sh2bpsm1, with 0.686 (inactive).

CCUUAUUUUACGGAACUGCTT against Olfr1018: the z-score is 0.819 (inactive). Then GGCCAGGAGAAGAAGAUACTT against E130014J05Rik, with 4.51 (active); and GCCUUUUAGCUGUUCAGGATT against AI451557, with -1.18 (inactive).

Regarding “GAAGAUCCACUUCAUCGCCTT against Psmb10”, the z-score is -1.82 (inactive).

Regarding GACUCCCACUUACACUCUCTT against Olfr1312, the z-score is -1.08 (inactive). As for CCUCUCCUACACUUCAAAATT against Cmya4, the z-score is 0.746 (inactive). As for UUGUCCUGGUCUCCUAUGCTT against Olfr141, the z-score is -1.98 (inactive).

Consider CCGUCACUAUACCCAAGUUTT against Olfr802, for which the z-score was -3.11 (inactive). Then GACAGGAAGUUGAUGAAUUTT against Raet1a, with -0.444 (inactive); and “GGAAAUUUUGGAGAUGAUATT against 5730444A13Rik”, with -0.496 (inactive); and GGAUGAAAUUAACUCUGAATT against Adprt1, with 2.49 (active). The result for GGAAGUAGAGACAGGAGGATT against AF119384 reads 1.25 (inactive); that for “GCUAAUUUGACAAAGACGGTT against Bfsp2”, 1.26 (inactive); that for “GCCAUUAAUCUCACAUGUATT against A930001N09Rik”, -0.871 (inactive). For the sequence “GCCUCUUUGAUAGCAAAAGTT against Cct6a”, the z-score was 0.0125 (inactive).

GGACUUCAUCAAAGUCUUATT against Cyp11a1: the z-score is -1.45 (inactive). The result for GGAGAUGAACAAGGACCUATT against Apoa1 reads 1.02 (active); that for “GCUCAAACAGAUACACGGATT against Ap2a2”, 0.288 (inactive); that for GAUUACAGACAGUGGAAAATT against Ndufb3, 0.951 (inactive). With CCACGUGUUUGCAUUCAAATT against Gdd1, the z-score is 0.222 (inactive). For the sequence GGUGUGGGUGGGAAAAGAATT against 2610027C15Rik, the z-score is -1.77 (inactive). Then “GGAAGAAGAGCUCUUUAAATT against Acate2”, with 0.108 (inactive). For GCAGCUGGCUGCUUUCACATT against AV028368, the z-score was -0.955 (inactive). Then GGACAUGACCAAAAGGCUGTT against 3110006P09Rik, with 2.27 (active); and GGACUUUGAAGAGGACAAUTT against Dhx38, with -2.18 (inactive); and “GCAUCAAAAUCGGUUUCUGTT against 4930526D03Rik”, with -0.28 (inactive). Then GGACUUGUCUUUGACACGCTT against Nt5c2, with 2.18 (inactive); and GGAUUGUGCUGUGAAACAUTT against Pilrb, with -1.98 (inactive). Then CGAUCUUCCAAACCCUCUUTT against Dhh, with -0.652 (inactive); and “GCCUCAAAACUUCUUGUUCTT against Mxd3”, with 0.892 (inactive). Regarding GGUGCCUGACCAAAAAGGATT against A830094I09Rik, the z-score was 2.67 (active). With GGAGAGAAAGAAGUUGUUGTT against Lcn5, the z-score is 2.43 (inactive). On to GGGAUGAGUAUGCUUAUGGTT against Rgpr, for which the z-score is 0.176 (inactive). As to GGAAAACAGCUUUGAUUGGTT against E130009J12Rik, the z-score was 1.42 (inactive). The result for CGUACUCUAUGAGGUGCCATT against Rab6ip1 reads 0.703 (inactive); that for “GGUAGUGUUAACUAUAUGGTT against Hmgb3”, 1.85 (active); that for “GCACACCCAAUGCUCUAAGTT against Mare”, 0.284 (inactive).

Regarding CGAUCUACAUCUGCAUCAUTT against Olfr1212, the z-score is -0.961 (inactive).

As for “GGAGACAAAUAUGAUGUAUTT against Hook1”, the z-score was -1.94 (inactive). GGAGUAAUCAUGCUGGAGCTT against 9930104L06Rik: the z-score was 0.406 (inactive). The result for GGGCAUCAGCAUUUGGUCATT against Pparbp reads 1.17 (inactive). In the case of CCCACAAGGUUAAGAUAUATT against Col14a1, the z-score was 0.22 (inactive). The result for GCAUACAUAGCACUACAUATT against Olfr536 reads -0.0396 (inactive); that for GGCACAUGCCCUUUUCUACTT against Cog1, 0.266 (inactive).

Consider GCUGAAAUCAGAAGCUAACTT against Casc3, for which the z-score was 0.845 (inactive). Then GGCAGUAGUGUUAACGGUGTT against Chrnb2, with 2.38 (active).

In the case of “CCGAAUGGAAUACCAAAUUTT against Cst8”, the z-score was -0.186 (inactive). Take CCUAUGUCAUCAUUGGAGUTT against 2310005G13Rik: the z-score is 0.537 (inactive). The result for GCCAUUUACAUUCCCAGGGTT against Gm741 reads 0.238 (inactive); that for GGAAUUUUAUCAUUGGGACTT against 5031404N07, -0.078 (inactive); that for GCAACACAUUUGAACCACUTT against Usp15, 2.9 (active). “GGUUAGGUUGAUGAAUAAGTT against Eif4ebp2”: the z-score was -0.495 (inactive). With GGAUCUUGAAGACCAAAAATT against 9030409G11Rik, the z-score is -0.527 (inactive). Then GGGUAGCUGGCGAAUCAAATT against Ptpro, with 1.43 (inactive); and “CGAAGGGACCGAAGAAUCCTT against 5730538E15Rik”, with -0.602 (inactive). The result for GGGCUACAGCAUGUAUGAGTT against BC057627 reads 2.38 (active); that for GCUGCAUCCGUAGAUGUUGTT against Fthfd, -0.992 (inactive).
